Results taken from PubChem BioAssay (Tox21).
Records with an inconclusive call do not appear. The source made the active and inactive calls. The call rests on the fitted dose curve.

Assay: p53 small molecule agonists, cell-based qHTS assay: qHTS cell viability counter screen (AID 1963581); further: nearly all actives have a fitted effect of over 45% in size
Details: p53RE-bla HCT-116 viability, ATP luminescence, 16 h; series mostly up to 66 µM; activity change, negative = cytotoxicity: at the top concentration
Source text: National Center for Advancing Translational Sciences [NCATS]
Division of Preclinical Innovation [DPI]
U.S. Environmental Protection Agency [EPA]
National Institutes of Environmental Health Sciences [NIEHS]
National Toxicology Program [NTP]
U.S. Food and Drug Administration [FDA]
p53, a tumor suppressor protein, is activated following cellular insult, including DNA damage and other cellular stresses. The activation of p53 regulates cell fate by inducing DNA repair, cell cycle arrest, apoptosis, or cellular senescence. The activation of p53, therefore, is a good indicator of DNA damage and other cellular stresses. The CellSensor p53RE-bla HCT-116 cell line (Invitrogen) contains a stably integrated beta-lactamase reporter gene under control of the p53 response elements. The activation of the reporter gene under culture conditions can be detected by fluorescence intensity. This cell line was used to screen the Tox21 compound library in a 1536-well plate format and to identify agonists that activate the p53 signaling pathway. The cytotoxicity of the Tox21 compound library against the p53 RE-bla HCT-116 cell line was tested in parallel by measuring the intra cellular ATP content in the same wells.
Tox21 Assay Protocol Summary:
The p53RE-bla cells were dispensed at 4,000 cells/5 ul/well in 1536-well black wall/clear bottom plates using a Multidrop dispenser. After the assay plates were incubated at a 37 C/5% CO2 incubator for 5 hours, 23 nL of compounds dissolved in DMSO, positive controls or DMSO only was transferred to the assay plate by a pin tool. The plates were incubated at 37 C for 16 hours. After 1 uL of LiveBLAzerTM B/G FRET substrate was added using a Flying Reagent Dispenser, the plates were incubated at room temperature for 2 hours, and fluorescence intensity was measured by an Envision plate reader. For cell viability readout that measures cytotoxicity, 4 ul/well of CellTiter-Glo reagent was added into the assay plates using a Flying Reagent Dispenser. After 30 min incubation at room temperature, the luminescence intensity in the plates was measured using a ViewLux plate reader.
On the % scale 0 is the no-effect control and ±100 the full control effect.

| SMILES | activity change, negative = cytotoxicity |
| --- | --- |
| Cc1c(Nc2ncccc2C(=O)O)cccc1C(F)(F)F | -27.2% [at 30.3 µM] (inactive) |
| CCCCN1C[C@H](O)[C@@H](O)[C@H](O)[C@H]1CO | 20.8% [at 30.3 µM] (inactive) |
| CC1=NN(c2cc(S(=O)(=O)O)ccc2Cl)C(=O)C1N=Nc1ccccc1 (stereo not given) | -0.377% (inactive) |
| N/C(=N\N=C\c1ccc(Cl)cc1)N/N=C/c1ccc(Cl)cc1 | -13.4% [at 30.3 µM] (inactive) |
| CC(C)COC(=O)c1ccc(O)cc1 | 8.95% (inactive) |
| CC(=O)c1ccccc1[N+](=O)[O-] | 6.25% (inactive) |
| Cc1cc(C)c(C)c(C)c1 | 0.577% (inactive) |
| Cn1c(=O)c2c(ncn2CCO)n(C)c1=O | 17.4% [at 30.3 µM] (inactive) |
| CC1CCC(=O)C1=O (stereo not given) | 2.65% (inactive) |
| Nc1nc(-c2ccccc2)cs1 | 12% (inactive) |
| CC(C)(Cc1c[nH]c2ccccc12)NCC(O)COc1ccccc1C#N (stereo not given) | -7.83% [at 30.3 µM] (inactive) |
| O=CNc1ccccc1 | 1.49% (inactive) |
| CO[Si](OC)(c1ccccc1)c1ccccc1 | 14% (inactive) |
| C[C@@H](O)C(=O)O | -1.13% (inactive) |
| CC(C)(C)Cl | 0.455% (inactive) |
| O=C(Nc1ccc(C(=O)O)c(O)c1)c1ccccc1 | -14.4% [at 30.3 µM] (inactive) |
| CC(C)=CCC[C@](C)(O)[C@@H]1CC=C(C)CC1 | -8% (inactive) |
| Cc1ccc(S(=O)(=O)C(I)I)cc1 | -24% (inactive) |
| CC(C)c1ccc2cc(C(C)C)ccc2c1 | -1.43% (inactive) |
| O=C(NCc1ncc(C(F)(F)F)cc1Cl)c1c(Cl)cccc1Cl | -11.1% (inactive) |

| SMILES | activity change, negative = cytotoxicity |
| --- | --- |
| N#C/C(=C1/SC[C@@H](c2ccc(Cl)cc2Cl)S1)n1ccnc1 | 0.738% [at 30.3 µM] (inactive) |
| CC(C)(C)C(=O)c1ccccc1 | -12.6% (inactive) |
| CC(C)OC(=O)CCC(=O)OC(C)C | 7.39% (inactive) |
| CCC(=O)OCCOc1ccccc1 | 12.7% (inactive) |
| CCO[Si](CCCSSSSCCC[Si](OCC)(OCC)OCC)(OCC)OCC | -25.2% (inactive) |
| CCCCCCCCCCCCSCCOCCO | -3.61% [at 30.3 µM] (inactive) |
| CCn1nc(C)c2c1C(=O)NCC(c1ccc(O)cc1)=N2 | 30% (inactive) |
| NC(=S)NC(N)=S | -12.8% (inactive) |
| COc1ccc(COC=O)cc1 | 1.98% (inactive) |
| CSc1ccc(C=O)cc1 | 9.35% (inactive) |
| CC(C)Cn1cnc2c1c(=O)n(C)c(=O)n2C | -8.24% [at 30.3 µM] (inactive) |
| O=C1CCC/C=C\CCCCCCCCCC1 | 2.61% (inactive) |
| O=S(=O)(O)c1ccccc1/C=C/c1ccc(-c2ccc(/C=C/c3ccccc3S(=O)(=O)O)cc2)cc1 | -4.63% (inactive) |
| Cc1cccc(C(=O)O)c1O | -8.74% [at 30.3 µM] (inactive) |
| O=C(O)Cc1ccc(OCCNC[C@H](O)c2ccccc2)cc1 | -1.11% [at 30.3 µM] (inactive) |
| CCCCCC/C=C/C=O | 10.2% (inactive) |
| Cc1[nH]cnc1C[C@H]1CCc2c(C)c3ccccc3n2C1=O | 7.61% (inactive) |
| CC(=O)OCC(C)OC(C)=O (stereo not given) | -10.6% (inactive) |
| CCC(Cl)CC(Cl)C(Cl)C(Cl)C(Cl)C(C)Cl (stereo not given) | -23.5% [at 13.5 µM] (inactive) |
| C=C(C)C(=O)OCCO | 0% (inactive) |
